The first assay has as its system THRa:RXRa (NR concentration 90 nM, RXRa partner concentration 90 nM). Description: PBM binding z-score (relative to random genomic background probes); higher = stronger binding; sequences stand for … in GC…GCGATTGACAGCGTAGAATGAAGG
Put shortly:
(§1)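 Scanned fluorescence from custom Agilent 4×180K protein-binding microarrays was regression-normalized. Binding z-scores use random background probes as reference. Ligand-free nuclear receptor dimers were incubated on the arrays for 1 h and detected with antibodies against each partner (one per run).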
CTATGTAGGTTAAGCGGGTCATTCAGTTTGAAAG: the PBM binding z-score turned out to be 2.56.
Sequence TAGCCTCGGTCATTCAGGGGCCAGTATAGAAAGC had a PBM binding z-score of 1.46.
On the same count and under the same terms, the result for AGTCAAAGTTCTTCTAGGTAACGTAAGATATGCT reads 1.71.
CTCGAAAGGTCGAGCTCAGGTGAGTATACCAAAC displayed a PBM binding z-score of 4.03.
Still for that read-out and setting: with CCGAGTAGGTTACGAGGGGGAATTCAGTGCGAAT the figure was 1.79; with CCGACGGGGGCAGAAAGGTTACCATACCATCCGG, 2.99.
The same measure, in the same setting: with CGTCAAAGTTCAAGGTAAAGTAACAGAAAGCAGC the figure was 2.5; with CCTACTGGGCCATTCAGAGGTCATCGATCATATG, 3.34; with CGTCGAAGGTCAATGCTAGGTCAGTGAAAGCATT, 4.28.
The same measure, in the same setting: with CCGAGTAGGTTACGAGGGGGCATTCATTGCGAAT the figure was 3.7; with CAAAGTAGGTCACCGGAAGGTCAAAGTCCGCATG, 4.35; with CGAACTATGTCACCAGGACAGTGAAGAGGTTGGA, 1.66.
Take CTATCTAGGTTAAGGGGGTCATTCAGTTTGAAAG: the PBM binding z-score worked out at 3.91.
TTACCAAGGTGAAAGGTCGTTGAGGCACGCCTTG had a PBM binding z-score of 3.49.
The sequence TCGAGTAGGTTATGGGGGCATTCAGGGATGAAGA came in with a PBM binding z-score of 3.99.
Same read-out and setting: with CGAACTAGGTCACCAGGACAATGAAGAGGTTGGA the figure was 3.7.
The same measure, in the same setting: the result for CGAACTAGGTCACCAGGACACTGAAGAGGTTGGA reads 3.83; that for CGGACTGGGGCAAAGGTTACCATACTCAGTACGA, 2.1; that for TCGAGTAGGGTACGGGGGCATTCAGGGATGAAGA, 4.02.
In the case of CCTAGTTGGTCAAGGTAACACACGCTATAGGTAC, the PBM binding z-score stood at 1.85.
The same measure, in the same setting: the result for CGAACTAGGACAAAGGACAGTGAAAGGCGACGTA reads 0.519; that for CGAACTACGTCACCAGGACAGTGAAGAGGTTGGA, 1.27; that for CCTACTGGGCCATTAAGAGGTCATTGATCATATG, 3.23.
Same read-out and setting: the result for ATATGTAGGTTAGCGGGGGTCATTCAGACTAGGC reads 4.82.
Still for that read-out and setting: with CCGAGTAGGTTACGAGGGGGCGTTCAGTGCGAAT the figure was 3.16; with ATCTCTAGGTAAAGTTCAGCGAAAGATCGATAGA, 1.41.
For the sequence CTCGAAAGGTCGTGCTTAGGTGAGTATACCAAAC, the PBM binding z-score worked out at 4.2.
As for TCTCGGAGGACACGAAAGGGCAGAGCTCGACATC, the PBM binding z-score stood at 1.76.
The sequence CTATGTAGGTTAAGGGGGTCATTGAGTTTGAAAG showed a PBM binding z-score of 4.01.
Still for that read-out and setting: with TATACTGGGTCAAAGGCCAGAGTACGAATGTCGA the figure was 2.24; with CCCAGTAGGTTACGAGGGGGCATTCAGTGCGAAT, 3.89.
The same measure, in the same setting: the result for ATCTCTAGGTTAAAGTTCAGTGAATCCCGAGGAT reads 2.3; that for CGAACTAGGTCACCAGGACAGTGAGGAGGTTGGA, 3.34; that for ATGTGTAGGTTAGGGTCATTCAGAAAGTAGGGAA, 4.17.
On the same count and under the same terms, with CGATCTAGGTCAAAGGACAGTGAAAGGCGACGTA the figure was 2.62.

In the next assay the test system is THRa homodimer (NR concentration 90 nM). Described as above. In short, it runs like this:
as §1
CTATGTAGGTTAAGCGGGTCATTCAGTTTGAAAG yielded a PBM binding z-score of 0.448.
Still for that read-out and setting: with TAGCCTCGGTCATTCAGGGGCCAGTATAGAAAGC the figure was -0.717; with AGTCAAAGTTCTTCTAGGTAACGTAAGATATGCT, 0.292; with CTCGAAAGGTCGAGCTCAGGTGAGTATACCAAAC, 0.791.
CAAACTAGGTCACCGTAAGGTCAAAGTCCGCATG showed a PBM binding z-score of 5.45.
Still for that read-out and setting: the result for CGTCCAAGGTCAATGTTAGGTCAGTGAAAGCATT reads 3.81; that for CCGAGTAGGTTACGAGGGGGAATTCAGTGCGAAT, 0.0868; that for CCGACGGGGGCAGAAAGGTTACCATACCATCCGG, 0.6.
For the sequence CGTCAAAGTTCAAGGTAAAGTAACAGAAAGCAGC, the PBM binding z-score came to 0.503.
Still for that read-out and setting: with CCTACTGGGCCATTCAGAGGTCATCGATCATATG the figure was 1.72.
Take CGTCGAAGGTCAATGCTAGGTCAGTGAAAGCATT: the PBM binding z-score was 1.03.
Same read-out and setting: with CCGAGTAGGTTACGAGGGGGCATTCATTGCGAAT the figure was 0.405.
The same measure, in the same setting: with CAAAGTAGGTCACCGGAAGGTCAAAGTCCGCATG the figure was 2.03; with TCGAGTAGGTTACGGGGTCATTCAGGGATGAAGA, 2.5; with CGAACTATGTCACCAGGACAGTGAAGAGGTTGGA, 0.878.
Still for that read-out and setting: the result for CTATCTAGGTTAAGGGGGTCATTCAGTTTGAAAG reads 2.14.
TTACCAAGGTGAAAGGTCGTTGAGGCACGCCTTG returned a PBM binding z-score of 0.818.
Regarding TCGAGTAGGTTATGGGGGCATTCAGGGATGAAGA, the PBM binding z-score amounted to 1.84.
The same measure, in the same setting: the result for CGAACTAGGTCACCAGGACAATGAAGAGGTTGGA reads 2.12.
On the same count and under the same terms, the result for CGAACTAGGTCACCAGGACACTGAAGAGGTTGGA reads 2.39; that for CGGACTGGGGCAAAGGTTACCATACTCAGTACGA, 0.079.
On the same count and under the same terms, with TCGAGTAGGGTACGGGGGCATTCAGGGATGAAGA the figure was 1.48; with CCTAGTTGGTCAAGGTAACACACGCTATAGGTAC, 1.57; with CGAACTAGGACAAAGGACAGTGAAAGGCGACGTA, -0.508.
CGAACTACGTCACCAGGACAGTGAAGAGGTTGGA came in with a PBM binding z-score of 0.657.
Still for that read-out and setting: the result for CCTACTGGGCCATTAAGAGGTCATTGATCATATG reads 1.49; that for ATATGTAGGTTAGCGGGGGTCATTCAGACTAGGC, 2.75.
The sequence CCGAGTAGGTTACGAGGGGGCGTTCAGTGCGAAT registered a PBM binding z-score of 0.485.
Regarding CCGAGTAGGTTACGAGGCGGCATTCAGTGCGAAT, the PBM binding z-score is -0.252.
On the same count and under the same terms, with ATCTCTAGGTAAAGTTCAGCGAAAGATCGATAGA the figure was 0.214.
On the same count and under the same terms, with CTCGAAAGGTCGTGCTTAGGTGAGTATACCAAAC the figure was 1.11; with TCTCGGAGGACACGAAAGGGCAGAGCTCGACATC, 0.0765.
Still for that read-out and setting: the result for CTATGTAGGTTAAGGGGGTCATTGAGTTTGAAAG reads 2.02.
For the sequence TATACTGGGTCAAAGGCCAGAGTACGAATGTCGA, the PBM binding z-score came out at 0.212.
Consider CCCAGTAGGTTACGAGGGGGCATTCAGTGCGAAT, for which the PBM binding z-score is 0.525.
Same read-out and setting: with ATCTCTAGGTTAAAGTTCAGTGAATCCCGAGGAT the figure was 0.775.
The same measure, in the same setting: the result for CGAACTAGGTCACCAGGACAGTGAGGAGGTTGGA reads 1.7.
The same measure, in the same setting: the result for ATGTGTAGGTTAGGGTCATTCAGAAAGTAGGGAA reads 3.9; that for CGATCTAGGTCAAAGGACAGTGAAAGGCGACGTA, 0.472.

Values taken from the supplement of paper PMC6555819.
